# In the supplement of paper PMC8728848:
# About 410 targets per protein were measured; listed, in parts, are those with the strongest signals and a random draw of the rest.
# Tests used:
# Assay in all cases: glycan array binding signal (z-score within array); higher = stronger binding
# Conditions in all cases: glycan notation: IUPAC condensed, linker removed
# [1] = biological target: Fuc(a1-2)Gal(b1-3)GlcNAc(b1-3)[Fuc(a1-3)[Gal(b1-4)]GlcNAc(b1-6)]Gal(b1-4)Glc
# Method in brief: (§1)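 Glycan array data were curated from 3228 arrays in the Consortium for Functional Glycomics database and kept only where the protein sequence was available. Glycan names were converted to IUPAC-condensed notation, and columns mapping to the same glycan were averaged. The binding signal is a within-array Z-score, averaged across arrays of the same protein sequence at different concentrations or buffers and across linkers. Negative Z-scores can be read as non-binding.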
# [2] = biological target: Fuc(a1-2)Gal(b1-4)GlcNAc(b1-3)GalNAc
# Method in brief: as §1
# [3] = biological target: Fuc(a1-2)Gal(b1-4)[Fuc(a1-3)]GlcNAc
# Method in brief: as §1
# [4] = biological target: Fuc(a1-2)Gal(b1-4)[Fuc(a1-3)]GlcNAc(b1-2)Man(a1-3)[Fuc(a1-2)Gal(b1-4)[Fuc(a1-3)]GlcNAc(b1-2)Man(a1-6)]Man(b1-4)GlcNAc(b1-4)GlcNAc
# Method in brief: as §1
# [5] = biological target: Fuc(a1-2)[GalNAc(a1-3)]Gal
# Method in brief: as §1
# Gal(a1-3)Gal(b1-4)GlcNAc = biological target: Gal(a1-3)Gal(b1-4)GlcNAc
# Method in brief: as §1
# Gal(a1-6)Glc = biological target: Gal(a1-6)Glc
# Method in brief: as §1
# Gal(b1-3)Gal(b1-4)GlcNAc = biological target: Gal(b1-3)Gal(b1-4)GlcNAc
# Method in brief: as §1
# [6] = biological target: Gal(b1-3)GlcNAc(b1-3)Gal(b1-4)Glc
# Method in brief: as §1
# [7] = biological target: Gal(b1-3)[Fuc(a1-4)]GlcNAc(b1-2)Man(a1-3)[Gal(b1-3)[Fuc(a1-4)]GlcNAc(b1-2)Man(a1-6)]Man(b1-4)GlcNAc(b1-4)[Fuc(a1-6)]GlcNAc
# Method in brief: as §1
# [8] = biological target: Gal(b1-3)[GlcNAc(b1-6)]GalNAc
# Method in brief: as §1
# [9] = biological target: Gal(b1-4)GlcNAc(a1-6)Gal(b1-4)GlcNAc
# Method in brief: as §1
# [10] = biological target: Gal(b1-4)GlcNAc(b1-2)Man(a1-3)[Gal(b1-4)GlcNAc(b1-2)Man(a1-6)]Man(b1-4)GlcNAc(b1-4)GlcNAc
# Method in brief: as §1
# [11] = biological target: Gal(b1-4)GlcNAc(b1-2)Man(a1-3)[Man(a1-6)]Man(b1-4)GlcNAc(b1-4)GlcNAc
# Method in brief: as §1
# [12] = biological target: Gal(b1-4)GlcNAc(b1-2)Man(a1-6)[Man(a1-3)]Man(b1-4)GlcNAc(b1-4)GlcNAc
# Method in brief: as §1
# [13] = biological target: Gal(b1-4)GlcNAc(b1-2)[Gal(b1-4)GlcNAc(b1-4)]Man(a1-3)[Gal(b1-4)GlcNAc(b1-2)Man(a1-6)]Man(b1-4)GlcNAc(b1-4)GlcNAc
# Method in brief: as §1
# [14] = biological target: Gal(b1-4)GlcNAc(b1-3)Gal(b1-4)GlcNAc
# Method in brief: as §1
# [15] = biological target: Gal(b1-4)GlcNAc(b1-3)Gal(b1-4)GlcNAc(b1-3)Gal(b1-4)GlcNAc
# Method in brief: as §1
# [16] = biological target: Gal(b1-4)GlcNAc(b1-3)Gal(b1-4)[Fuc(a1-3)]GlcNAc(b1-3)Gal(b1-4)[Fuc(a1-3)]GlcNAc
# Method in brief: as §1
# [17] = biological target: Gal(b1-4)GlcNAc(b1-3)[Gal(b1-4)GlcNAc(b1-6)]Gal(b1-4)GlcNAc
# Method in brief: as §1
# [18] = biological target: Gal(b1-4)GlcNAc(b1-6)GalNAc
# Method in brief: as §1
# Gal3S(b1-3)GlcNAc = biological target: Gal3S(b1-3)GlcNAc
# Method in brief: as §1
# Kdn(a2-6)Gal(b1-4)GlcNAc = biological target: Kdn(a2-6)Gal(b1-4)GlcNAc
# Method in brief: as §1
# [19] = biological target: Man(a1-2)Man(a1-3)[Man(a1-2)Man(a1-6)]Man
# Method in brief: as §1
# [20] = biological target: Man(a1-2)Man(a1-3)[Man(a1-2)Man(a1-6)]Man(a1-6)[Man(a1-2)Man(a1-2)Man(a1-3)]Man
# Method in brief: as §1
# [21] = biological target: Neu5Ac(a2-3)Gal(b1-3)GlcNAc6S
# Method in brief: as §1
# [22] = biological target: Neu5Ac(a2-3)Gal(b1-4)[Fuc(a1-3)]GlcNAc(b1-3)Gal(b1-4)GlcNAc
# Method in brief: as §1
# [23] = biological target: Neu5Ac(a2-3)Gal(b1-4)[Fuc(a1-3)]GlcNAc6S
# Method in brief: as §1
# Neu5Ac(a2-3)GalNAc = biological target: Neu5Ac(a2-3)GalNAc
# Method in brief: as §1
# [24] = biological target: Neu5Gc(a2-3)Gal(b1-3)GlcNAc
# Method in brief: as §1
binder,measurement,setting,value
"Galatrox (Botrops atrox), P0DM53 (protein) NNCPQDWLPMNGLCYKIFDELKAWKDAEMFCRKYKPGCHLASIILYGESPEWAEGHSEVWLGLWDKKKDFSWEWTDR",glycan array binding signal (z-score),[1],-0.364
same,glycan array binding signal (z-score),[2],-0.36
same,glycan array binding signal (z-score),[3],-0.364
same,glycan array binding signal (z-score),[4],0.123
same,glycan array binding signal (z-score),[5],-0.357
same,glycan array binding signal (z-score),Gal(a1-3)Gal(b1-4)GlcNAc,-0.137
same,glycan array binding signal (z-score),Gal(a1-6)Glc,-0.37
same,glycan array binding signal (z-score),Gal(b1-3)Gal(b1-4)GlcNAc,3.61
same,glycan array binding signal (z-score),[6],0.413
same,glycan array binding signal (z-score),[7],-0.333
same,glycan array binding signal (z-score),[8],-0.192
same,glycan array binding signal (z-score),[9],3.28
same,glycan array binding signal (z-score),[10],1.27
same,glycan array binding signal (z-score),[11],0.001
same,glycan array binding signal (z-score),[12],1.15
same,glycan array binding signal (z-score),[13],3.31
same,glycan array binding signal (z-score),[14],3.16
same,glycan array binding signal (z-score),[15],3.28
same,glycan array binding signal (z-score),[16],3.31
same,glycan array binding signal (z-score),[17],4.18
same,glycan array binding signal (z-score),[18],2.44
same,glycan array binding signal (z-score),Gal3S(b1-3)GlcNAc,-0.363
same,glycan array binding signal (z-score),Kdn(a2-6)Gal(b1-4)GlcNAc,0.063
same,glycan array binding signal (z-score),[19],-0.378
same,glycan array binding signal (z-score),[20],-0.369
same,glycan array binding signal (z-score),[21],-0.36
same,glycan array binding signal (z-score),[22],2.3
same,glycan array binding signal (z-score),[23],-0.373
same,glycan array binding signal (z-score),Neu5Ac(a2-3)GalNAc,-0.364
same,glycan array binding signal (z-score),[24],-0.368
